According to PubChem BioAssay (NCI):
This is part of a sample that, as a whole, favours compounds with a hit. Of some 79,000 tested, about 15% had one in any assay. Activity calls are given as the source filed them. Cut-off read from the data, not from the text of the source: active = growth inhibition above about 70%; inactive = the rest.

Assays:
[1] = NCI Yeast Anticancer Drug Screen. Data for the rad52 strain (AID 147);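 note: 0% = growth of vehicle-treated control cultures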; conditions: S. cerevisiae rad52 mutant growth inhibition, active compounds read high
How it was run: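 Growth of repair-deficient yeast cells was compared between compound-treated and vehicle-treated cultures to give percent inhibition.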

[2] = NCI Yeast Anticancer Drug Screen. Data for the wt1 strain (AID 149);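 note: 0% = growth of vehicle-treated wt1 cultures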; conditions: S. cerevisiae wt1 strain (SPY 50644) growth inhibition, active compounds read high
How it was run: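 Measured: growth of wt1 yeast under compound versus vehicle treatment, reported as inhibition.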

[3] = NCI Yeast Anticancer Drug Screen. Data for the rad50EPP+ strain (AID 151);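 note: 0% = growth of vehicle-treated control cultures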; conditions: S. cerevisiae rad50 mutant strain, active compounds read high
How it was run: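 Measured: growth inhibition of rad50EPP+ yeast. Reference: vehicle-treated controls. Screen uses strains with defined genetic alterations in DNA damage repair or cell cycle control.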

[4] = NCI Yeast Anticancer Drug Screen. Data for the mgt1 strain (AID 153); conditions: S. cerevisiae mgt1 mutant growth inhibition, active compounds read high
How it was run: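 Compounds were applied to mgt1 mutant yeast, and growth was then compared against vehicle-treated control cultures to give percent inhibition.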

[5] = NCI Yeast Anticancer Drug Screen. Data for the rad50 strain (AID 155);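 note: 0% = growth of vehicle-only cultures of the same strain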; conditions: S. cerevisiae rad50 strain growth inhibition, active compounds read high
How it was run: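 Growth of the mutant yeast was measured after compound exposure and referenced to vehicle-treated cultures.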

[6] = NCI Yeast Anticancer Drug Screen. Data for the mec2-1 strain (AID 157); conditions: S. cerevisiae mec2-1 strain, active compounds read high
How it was run: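 Compounds were applied to mec2-1 yeast cells. Their growth was then compared with that of vehicle-treated cultures to give growth inhibition.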

[7] = NCI Yeast Anticancer Drug Screen. Data for the rad14 strain (AID 159);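 note: 0% = growth of vehicle-treated control cultures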; conditions: S. cerevisiae rad14 strain growth inhibition, active compounds read high
How it was run: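 Here, inhibition of yeast growth was measured after compound exposure, using a strain with a genetic defect in DNA damage repair and vehicle-treated cultures as the reference.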

[8] = NCI Yeast Anticancer Drug Screen. Data for the sgs1 mgt1 strain (AID 161);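 note: 0% = growth of cultures given vehicle only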; conditions: S. cerevisiae sgs1 mgt1 strain, active compounds read high
How it was run: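 Growth of a repair-deficient yeast mutant was monitored after compound treatment and expressed as inhibition relative to vehicle-treated cultures.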

[9] = NCI Yeast Anticancer Drug Screen. Data for the CLN2oe strain (AID 163);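 note: 0% = growth of vehicle-only control cultures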; conditions: S. cerevisiae CLN2oe strain, active compounds read high
How it was run: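 Cells of an engineered yeast line with disturbed cell-cycle regulation are treated with compound. Inhibition of growth is then calculated relative to the vehicle-treated reference.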

[10] = NCI Yeast Anticancer Drug Screen. Data for the cln2 rad14 strain (AID 165);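 note: 0% = growth equal to vehicle treated cultures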; conditions: S. cerevisiae cln2 rad14 strain, active compounds read high
How it was run: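 Strain: cln2 rad14 yeast, altered in cell cycle control and DNA damage repair. Read-out: growth inhibition vs vehicle.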

[11] = NCI Yeast Anticancer Drug Screen. Data for the bub3 strain (AID 167); conditions: S. cerevisiae bub3 mutant strain, active compounds read high
How it was run: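 Whole-cell yeast assay. The mutant strain was incubated with compounds, and growth inhibition was determined by comparison with vehicle-treated cells.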

[12] = NCI Yeast Anticancer Drug Screen. Data for the wt2 strain (AID 169);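 note: 0% = growth of vehicle-treated yeast cultures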; conditions: S. cerevisiae wt2 strain growth inhibition, active compounds read high
How it was run: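 Growth of compound-treated yeast is measured and expressed as inhibition relative to vehicle-only controls.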

[13] = NCI Yeast Anticancer Drug Screen. Data for the mlh1 strain (AID 171);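 note: 0% = growth of vehicle-treated control cultures of the same strain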; conditions: S. cerevisiae mlh1 strain growth inhibition, active compounds read high
How it was run: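 Test agents were incubated with yeast bearing a defined DNA damage repair or cell cycle control alteration; values are growth inhibition normalised to vehicle-treated cultures.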

[14] = NCI Yeast Anticancer Drug Screen. Data for the sgs1 strain (AID 173);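 note: 0% = growth of vehicle-only control cultures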; conditions: S. cerevisiae sgs1 mutant, active compounds read high
How it was run: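 Strain with an altered DNA repair or cell cycle pathway exposed to compound. Growth then measured. Value = inhibition versus vehicle control.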

[15] = NCI Yeast Anticancer Drug Screen. Data for the mlh1 rad18 strain (AID 175); conditions: S. cerevisiae mlh1 rad18 strain growth inhibition, active compounds read high
How it was run: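 A repair-deficient yeast strain is exposed to test compound, and growth is scored relative to vehicle-treated controls.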

[16] = NCI Yeast Anticancer Drug Screen. Data for the rad18 strain (AID 177); conditions: S. cerevisiae rad18 mutant growth inhibition, active compounds read high
How it was run: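 DNA-repair-defective yeast; compound treatment; growth inhibition scored against vehicle.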

[17] = at 5.0 µM (retest, dose inferred, filed as 0.5)
[18] = at 50.0 µM (retest, dose inferred, filed as 5.0)

Measured: growth inhibition

CC(C)c1ccc(NC(=S)NC(=O)c2ccccc2)cc1
active: [11]; at 11.0 µM 78% | [11]; at 33.0 µM 86% | [11]; [18] 87% | [11]; at 50.0 µM 76% | [11]; at 100.0 µM 80%
inactive: [1]; at 1.2 µM -32% | [1]; at 3.7 µM -30% | [1]; at 11.0 µM -19% | [1]; at 33.0 µM 12% | [1]; at 100.0 µM 26% | [2]; at 1.2 µM -9% | [2]; at 3.7 µM -22% | [2]; at 11.0 µM 4% | [2]; at 33.0 µM 20% | [2]; at 100.0 µM 41% | [3]; at 1.2 µM -2% | [3]; at 3.7 µM 4% | [3]; at 11.0 µM 47% | [3]; at 33.0 µM 53% | [3]; at 100.0 µM 58% | [4]; at 1.2 µM -27% | [4]; at 3.7 µM -23% | [4]; at 11.0 µM 27% | [4]; at 33.0 µM 52% | [4]; at 100.0 µM 47% | [5]; at 1.2 µM -27% | [5]; at 3.7 µM -19% | [5]; [17] 10% | [5]; at 11.0 µM 1% | [5]; at 33.0 µM 31% | [5]; [18] 31% | [5]; at 50.0 µM 52% | [5]; at 100.0 µM 39% | [6]; at 1.2 µM -35% | [6]; at 3.7 µM -19% | [6]; [17] 0% | [6]; at 11.0 µM 4% | [6]; at 33.0 µM 23% | [6]; [18] 40% | [6]; at 50.0 µM 42% | [6]; at 100.0 µM 38% | [7]; at 1.2 µM -19% | [7]; at 3.7 µM 0% | [7]; at 11.0 µM -3% | [7]; at 33.0 µM 42% | [7]; at 100.0 µM 30% | [8]; [17] 2% | [8]; [18] 69% | [8]; at 50.0 µM 66.6% | [9]; at 1.2 µM -21% | [9]; at 3.7 µM -21% | [9]; at 11.0 µM -2% | [9]; at 33.0 µM 56% | [9]; at 100.0 µM 51% | [10]; [17] 17% | [10]; [18] 64% | [10]; at 50.0 µM 40.9% | [11]; at 1.2 µM 3% | [11]; at 3.7 µM 41% | [11]; [17] 42% | [12]; at 1.2 µM -25% | [12]; at 3.7 µM -26% | [12]; at 11.0 µM -6% | [12]; at 33.0 µM 46% | [12]; at 100.0 µM 37% | [13]; at 1.2 µM -11% | [13]; at 3.7 µM 2% | [13]; at 11.0 µM 29% | [13]; at 33.0 µM 60% | [13]; at 100.0 µM 56% | [14]; at 1.2 µM -23% | [14]; at 3.7 µM -16% | [14]; at 11.0 µM 15% | [14]; at 33.0 µM 50% | [14]; at 100.0 µM 55% | [15]; [17] 5% | [15]; [18] 59% | [15]; at 50.0 µM 34% | [16]; at 1.2 µM -28% | [16]; at 3.7 µM -28% | [16]; at 11.0 µM -17% | [16]; at 33.0 µM 3% | [16]; at 100.0 µM 26%

CC[N+](CC)(CC)c1ccccc1
active: [5]; [18] 98% | [6]; [18] 98% | [11]; at 50.0 µM 75.5% | [15]; [18] 99%
inactive: [1]; at 1.2 µM 8% | [1]; at 3.7 µM -7% | [1]; at 11.0 µM 0% | [1]; at 33.0 µM -3% | [1]; at 100.0 µM -6% | [2]; at 1.2 µM -21% | [2]; at 3.7 µM -27% | [2]; at 11.0 µM -28% | [2]; at 33.0 µM -26% | [2]; at 100.0 µM -28% | [3]; at 1.2 µM -8% | [3]; at 3.7 µM -14% | [3]; at 11.0 µM -14% | [3]; at 33.0 µM -22% | [3]; at 100.0 µM -20% | [4]; at 1.2 µM 1% | [4]; at 3.7 µM 1% | [4]; at 11.0 µM -6% | [4]; at 33.0 µM 8% | [4]; at 100.0 µM -8% | [5]; at 1.2 µM 19% | [5]; at 3.7 µM 24% | [5]; [17] 17% | [5]; at 11.0 µM 16% | [5]; at 33.0 µM 14% | [5]; at 50.0 µM 62.5% | [5]; at 100.0 µM 21% | [6]; at 1.2 µM -5% | [6]; at 3.7 µM -3% | [6]; [17] 35% | [6]; at 11.0 µM -8% | [6]; at 33.0 µM 1% | [6]; at 50.0 µM -1.75% | [6]; at 100.0 µM 8% | [7]; at 1.2 µM -28% | [7]; at 3.7 µM -36% | [7]; at 11.0 µM -34% | [7]; at 33.0 µM -33% | [7]; at 100.0 µM -25% | [8]; [17] -21% | [8]; [18] -13% | [8]; at 50.0 µM 39.8% | [9]; at 1.2 µM 16% | [9]; at 3.7 µM 5% | [9]; at 11.0 µM 8% | [9]; at 33.0 µM -11% | [9]; at 100.0 µM -8% | [10]; [17] 20% | [10]; [18] 33% | [10]; at 50.0 µM 24.1% | [11]; at 1.2 µM 16% | [11]; at 3.7 µM 15% | [11]; [17] 31% | [11]; at 11.0 µM 15% | [11]; at 33.0 µM 19% | [11]; [18] 26% | [11]; at 100.0 µM 11% | [12]; at 1.2 µM -23% | [12]; at 3.7 µM -32% | [12]; at 11.0 µM -32% | [12]; at 33.0 µM -23% | [12]; at 100.0 µM -30% | [13]; at 1.2 µM -26% | [13]; at 3.7 µM -46% | [13]; at 11.0 µM -43% | [13]; at 33.0 µM -43% | [13]; at 100.0 µM -42% | [14]; at 1.2 µM -15% | [14]; at 3.7 µM -21% | [14]; at 11.0 µM -22% | [14]; at 33.0 µM -19% | [14]; at 100.0 µM -23% | [15]; [17] 30% | [15]; at 50.0 µM 26.2% | [16]; at 1.2 µM 3% | [16]; at 3.7 µM 10% | [16]; at 11.0 µM 6% | [16]; at 33.0 µM 3% | [16]; at 100.0 µM 10%
